# Measurements taken from PubChem BioAssay.
# Activity calls are given as the source filed them.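 Rule for the calls, unless noted: active = normalized viability below 100% at a tested concentration; inactive = the rest.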
# Columns and labels:
# [1] = ovarian cancer cell viability with rucaparib, profiling panel, oncology-focused library, rucaparib conditional (AID 1508598); conditions: patient-derived ovarian cancer cells, CellTiter-Glo viability, 144 h, stronger effect = lower value
# [2] = survival rescue of mitochondrial mutant cells in low glucose, primary screen, MELAS cybrids, Rieske KO mouse fibroblasts, CellTiter-Glo (AID 1508586;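 active = mean z-score across replicates of 1.96 or higher in either the MELAS or the Rieske mutant cell line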;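 note: z relative to plate mean and SD of compound and empty wells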)
# [3] = viability rescue of complex I mutant cybrids, primary screen, cell-based, galactose medium, ATP luminescence (AID 1645843;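 active = z-score of at least 1.8 in each of two replicates, scored against plate mean and spread of sample wells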;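 note: positive z means more ATP and so rescue of galactose-driven cybrid death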); conditions: complex I mutant cybrid cells, 72 h, stronger effect = higher value
# [4] = kinase inhibitors against Plasmodium liver-stage infection, cell-based, known kinase inhibitor set, luminescence, hepatoma host viability (AID 624392; call rule not given here;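 note: infected cells incubated roughly two days before readout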); conditions: Plasmodium liver stage in hepatoma cells, luciferase luminescence, concentration not given here; liver cell % of control: measured here: host liver cell viability; parasite % of control: stronger effect = lower value
# [5] = modulators of glucocorticoid suppression of NF-kB, cell-based, luciferase, IL-1B stimulus, dexamethasone (AID 624486; call rule not given here;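 for percent of negative control (+Dex): 100% = mean signal of vehicle control wells on the plate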); conditions: NF-kB luciferase reporter, IL-1B + dexamethasone, luminescence; percent of negative control (+Dex): actives lie on both sides, concentration not given here; z-score: measured here: IL-1B alone, no Dex
# [6] = kinase inhibitors altering Pseudomonas killing of worms, whole organism (AID 651566; call rule not given here;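 note: tested at 14 µM; sign flipped so higher z means a lower ratio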); conditions: C. elegans killed by P. aeruginosa, survival ratio
# [7] = activators of macrophage pro-inflammatory response, cell-based, murine, luminescence (AID 652131; call rule not given here); conditions: murine macrophage pro-inflammatory reporter, stronger effect = higher value
# [8] = at 0.000305 µM, OCI-C5x cells, with rucaparib 10 µM, 100% = cells with rucaparib alone
# [9] = at 0.000305 µM, OCI-C5x cells, without rucaparib
# [10] = at 0.000305 µM, OCI-P5x cells, with rucaparib 20 µM, 100% = cells with rucaparib alone
# [11] = at 0.000305 µM, OCI-P5x cells, without rucaparib
# [12] = at 0.00122 µM, OCI-C5x cells, with rucaparib 10 µM, 100% = cells with rucaparib alone
# [13] = at 0.00122 µM, OCI-C5x cells, without rucaparib
# [14] = at 0.00122 µM, OCI-P5x cells, with rucaparib 20 µM, 100% = cells with rucaparib alone
# [15] = at 0.00122 µM, OCI-P5x cells, without rucaparib
# [16] = at 0.00488 µM, OCI-C5x cells, with rucaparib 10 µM, 100% = cells with rucaparib alone
# [17] = at 0.00488 µM, OCI-C5x cells, without rucaparib
# [18] = at 0.00488 µM, OCI-P5x cells, with rucaparib 20 µM, 100% = cells with rucaparib alone
# [19] = at 0.00488 µM, OCI-P5x cells, without rucaparib
# [20] = at 0.0195 µM, OCI-C5x cells, with rucaparib 10 µM, 100% = cells with rucaparib alone
# [21] = at 0.0195 µM, OCI-C5x cells, without rucaparib
# [22] = at 0.0195 µM, OCI-P5x cells, with rucaparib 20 µM, 100% = cells with rucaparib alone
# [23] = at 0.0195 µM, OCI-P5x cells, without rucaparib
# [24] = at 0.0781 µM, OCI-C5x cells, with rucaparib 10 µM, 100% = cells with rucaparib alone
# [25] = at 0.0781 µM, OCI-C5x cells, without rucaparib
# [26] = at 0.0781 µM, OCI-P5x cells, with rucaparib 20 µM, 100% = cells with rucaparib alone
# [27] = at 0.0781 µM, OCI-P5x cells, without rucaparib
# [28] = at 0.313 µM, OCI-C5x cells, with rucaparib 10 µM, 100% = cells with rucaparib alone
# [29] = at 0.313 µM, OCI-C5x cells, without rucaparib
# [30] = at 0.313 µM, OCI-P5x cells, with rucaparib 20 µM, 100% = cells with rucaparib alone
# [31] = at 0.313 µM, OCI-P5x cells, without rucaparib
# [32] = at 1.25 µM, OCI-C5x cells, with rucaparib 10 µM, 100% = cells with rucaparib alone
# [33] = at 1.25 µM, OCI-C5x cells, without rucaparib
# [34] = at 1.25 µM, OCI-P5x cells, with rucaparib 20 µM, 100% = cells with rucaparib alone
# [35] = at 1.25 µM, OCI-P5x cells, without rucaparib
# [36] = at 5 µM, OCI-C5x cells, with rucaparib 10 µM, 100% = cells with rucaparib alone
# [37] = at 5 µM, OCI-C5x cells, without rucaparib
# [38] = at 5 µM, OCI-P5x cells, with rucaparib 20 µM, 100% = cells with rucaparib alone
# [39] = at 5 µM, OCI-P5x cells, without rucaparib
# [40] = MELAS cybrid survival, CellTiter-Glo 48 h, stronger effect = higher value
# [41] = Rieske KO mouse fibroblast survival, CellTiter-Glo 72 h
structure (smiles),measurement,setting,value
COC1=C2C[C@H](C)C[C@@H](OC)[C@H](O)[C@H](C)/C=C(\C)[C@H](OC(N)=O)[C@@H](OC)/C=C/C=C(\C)C(=O)NC(=CC1=O)C2=O,viability,[1]; [8],97.2% (active)
same,viability,[1]; [9],99.7% (active)
same,viability,[1]; [10],108% (inactive)
same,viability,[1]; [11],102% (inactive)
same,viability,[1]; [12],107% (inactive)
same,viability,[1]; [13],106% (inactive)
same,viability,[1]; [14],93.1% (active)
same,viability,[1]; [15],103% (inactive)
same,viability,[1]; [16],114% (inactive)
same,viability,[1]; [17],109% (inactive)
same,viability,[1]; [18],14.8% (active)
same,viability,[1]; [19],14.2% (active)
same,viability,[1]; [20],29.6% (active)
same,viability,[1]; [21],12.1% (active)
same,viability,[1]; [22],5.75% (active)
same,viability,[1]; [23],4.97% (active)
same,viability,[1]; [24],16.4% (active)
same,viability,[1]; [25],9.53% (active)
same,viability,[1]; [26],5.79% (active)
same,viability,[1]; [27],4.23% (active)
same,viability,[1]; [28],11.1% (active)
same,viability,[1]; [29],7.02% (active)
same,viability,[1]; [30],5.27% (active)
same,viability,[1]; [31],4.3% (active)
same,viability,[1]; [32],9.96% (active)
same,viability,[1]; [33],7.13% (active)
same,viability,[1]; [34],5.24% (active)
same,viability,[1]; [35],3.95% (active)
same,viability,[1]; [36],6.19% (active)
same,viability,[1]; [37],5.94% (active)
same,viability,[1]; [38],4.11% (active)
same,viability,[1]; [39],3.72% (active)
CCn1c(C(=O)OC)c(NC(C)=O)c2cc(NCc3ccc(OC)cc3)cnc21,z-score,[2]; [40],-0.521 (inactive)
same,z-score,[2]; [41],-0.331
same,z-score,[3],-0.96 (inactive)
O=C1[C@H](CC[C@H](O)c2ccc(F)cc2)[C@H](c2ccc(O)cc2)N1c1ccc(F)cc1,viability,[1]; [8],109% (inactive)
same,viability,[1]; [9],121% (inactive)
same,viability,[1]; [10],106% (inactive)
same,viability,[1]; [11],117% (inactive)
same,viability,[1]; [12],107% (inactive)
same,viability,[1]; [13],117% (inactive)
same,viability,[1]; [14],107% (inactive)
same,viability,[1]; [15],114% (inactive)
same,viability,[1]; [16],111% (inactive)
same,viability,[1]; [17],114% (inactive)
same,viability,[1]; [18],101% (inactive)
same,viability,[1]; [19],112% (inactive)
same,viability,[1]; [20],109% (inactive)
same,viability,[1]; [21],118% (inactive)
same,viability,[1]; [22],104% (inactive)
same,viability,[1]; [23],106% (inactive)
same,viability,[1]; [24],107% (inactive)
same,viability,[1]; [25],108% (inactive)
same,viability,[1]; [26],98% (active)
same,viability,[1]; [27],102% (inactive)
same,viability,[1]; [28],111% (inactive)
same,viability,[1]; [29],111% (inactive)
same,viability,[1]; [30],94.9% (active)
same,viability,[1]; [31],104% (inactive)
same,viability,[1]; [32],126% (inactive)
same,viability,[1]; [33],111% (inactive)
same,viability,[1]; [34],96.5% (active)
same,viability,[1]; [35],96.4% (active)
same,viability,[1]; [36],128% (inactive)
same,viability,[1]; [37],103% (inactive)
same,viability,[1]; [38],84.2% (active)
same,viability,[1]; [39],94.6% (active)
NC(=O)c1cc(-c2ccc(F)cc2)cc(-c2ccncc2)c1N,liver cell % of control,[4],110%
same,parasite % of control,[4],93.1% (inactive)
same,percent of negative control (+Dex),[5],92.5% (inactive)
same,z-score,[5],0.27
same,z-score,[6],0.64 (inactive)
same,z-score,[7],-0.928 (inactive)
same,z-score,[2]; [40],-0.833 (inactive)
same,z-score,[2]; [41],0.289
COc1ccc(CN2C[C@@H](COc3cccc(C(F)(F)F)c3)C[C@@H](C(=O)NCC(C)C)C2)cc1OC,z-score,[2]; [40],-0.34 (inactive)
same,z-score,[2]; [41],0.0165
same,z-score,[3],-1.45 (inactive)
CCS(=O)(=O)c1ccc(OC)c(Nc2ncc(-c3cccc(C(C)=O)c3)o2)c1,liver cell % of control,[4],169%
same,parasite % of control,[4],48.2% (inactive)
same,percent of negative control (+Dex),[5],87% (inactive)
same,z-score,[5],0.415
same,z-score,[6],0.56 (inactive)
same,z-score,[7],-0.091 (inactive)
same,z-score,[2]; [40],1.14 (inactive)
same,z-score,[2]; [41],-0.327
CO[C@H]1C[C@H]2CC[C@@H](C)[C@@](O)(O2)C(=O)C(=O)N2CCCC[C@H]2C(=O)O[C@H]([C@H](C)C[C@@H]2CC[C@H](OP(C)(C)=O)[C@H](OC)C2)CC(=O)[C@H](C)/C=C(\C)[C@@H](O)[C@@H](OC)C(=O)[C@H](C)C[C@H](C)/C=C/C=C/C=C/1C,viability,[1]; [8],115% (inactive)
same,viability,[1]; [9],103% (inactive)
same,viability,[1]; [10],79.2% (active)
same,viability,[1]; [11],65.5% (active)
same,viability,[1]; [12],102% (inactive)
same,viability,[1]; [13],97.3% (active)
same,viability,[1]; [14],77.8% (active)
same,viability,[1]; [15],59.6% (active)
same,viability,[1]; [16],97.3% (active)
same,viability,[1]; [17],90.1% (active)
same,viability,[1]; [18],76.6% (active)
same,viability,[1]; [19],61.2% (active)
same,viability,[1]; [20],103% (inactive)
same,viability,[1]; [21],93.1% (active)
same,viability,[1]; [22],76.4% (active)
same,viability,[1]; [23],63% (active)
same,viability,[1]; [24],103% (inactive)
same,viability,[1]; [25],96.7% (active)
same,viability,[1]; [26],76.7% (active)
same,viability,[1]; [27],60.3% (active)
same,viability,[1]; [28],108% (inactive)
same,viability,[1]; [29],95.8% (active)
same,viability,[1]; [30],75.8% (active)
same,viability,[1]; [31],60.4% (active)
same,viability,[1]; [32],104% (inactive)
same,viability,[1]; [33],94.5% (active)
same,viability,[1]; [34],82.1% (active)
same,viability,[1]; [35],60.8% (active)
same,viability,[1]; [36],114% (inactive)
same,viability,[1]; [37],102% (inactive)
